Measured values published in PubChem BioAssay (NCI).
The panel holds about 79,000 compounds, 15% with a hit somewhere; the sample as a whole holds those more often. A number with no mark means an inactive call. Calls of active or inactive are those of the source. Cut-off read from the data, not from the text of the source: active = growth inhibition above about 70%; inactive = the rest. Where a SMILES comes first, the peptide text is derived from it. [ ]: non-standard residue; d: D form. The star is where a group is joined. ξ: configuration not given here. Cbz = O=C(OCc1ccccc1)*; ξM = CSCCC(N)C(=O)O

Experiments:
[1] = NCI Yeast Anticancer Drug Screen. Data for the rad50 strain (AID 155);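 note: 0% = growth of vehicle-only cultures of the same strain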; conditions: S. cerevisiae rad50 strain growth inhibition; at 50.0 µM; active compounds read high
Outline: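 Cells are treated with compound, grown, and their growth is then scored against vehicle-only cultures of the same repair-deficient yeast strain.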

[2] = NCI Yeast Anticancer Drug Screen. Data for the mec2-1 strain (AID 157); conditions: S. cerevisiae mec2-1 strain, at 50.0 µM, active compounds read high
Outline: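 Test agents were screened against the mec2-1 yeast strain, with defined DNA repair or cell cycle alteration. Growth was scored as inhibition against vehicle-only controls.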

[3] = NCI Yeast Anticancer Drug Screen. Data for the sgs1 mgt1 strain (AID 161);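 note: 0% = growth of cultures given vehicle only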; conditions: S. cerevisiae sgs1 mgt1 strain, at 50.0 µM, active compounds read high
Outline: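 Genetically altered yeast, compound exposure, growth inhibition relative to vehicle.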

[4] = NCI Yeast Anticancer Drug Screen. Data for the cln2 rad14 strain (AID 165);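 note: 0% = growth equal to vehicle treated cultures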; conditions: S. cerevisiae cln2 rad14 strain, at 50.0 µM, active compounds read high
Outline: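 Growth of compound-exposed yeast (cln2 rad14 genotype) measured and expressed as inhibition relative to vehicle.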

[5] = NCI Yeast Anticancer Drug Screen. Data for the bub3 strain (AID 167); conditions: S. cerevisiae bub3 mutant strain, at 50.0 µM, active compounds read high
Outline: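 Part of a panel of yeast mutants defective in DNA damage repair or cell cycle regulation. Each strain is grown with compound, and inhibition is calculated relative to solvent-treated cultures.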

[6] = NCI Yeast Anticancer Drug Screen. Data for the mlh1 rad18 strain (AID 175); conditions: S. cerevisiae mlh1 rad18 strain growth inhibition; at 50.0 µM; active compounds read high
Outline: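 In this whole-cell yeast screen, a strain with altered DNA damage repair is challenged with compound, and its growth is measured against matched vehicle-treated controls.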

Compound | growth inhibition [1] | growth inhibition [2] | growth inhibition [3] | growth inhibition [4] | growth inhibition [5] | growth inhibition [6]
CNC(=S)NNC1=NCCCN1 | -48.5% | -10.2% | -25.9% | 13.8% | 9.75% | -9.9%
COc1ccc(-c2cc(=O)c3c([nH]2)CCCC3)cc1 | -10.9% | -6.95% | -11.2% | -16.8% | -4.3% | 5.55%
O=C(O)CCc1ccccc1C(=O)O | 19.6% | -19.6% | -2% | -9.8% | -10.1% | 9.5%
CCCC(P(c1ccccc1)c1ccccc1)P(=O)(c1ccccc1)c1ccccc1 (stereo not drawn) | 62.7% | 39.2% | 39.1% | 24.9% | 59.4% | 29.1%
Nc1ccc(O)cc1 | 15.2% | 7.5% | 39% | 9.35% | 3.45% | 14.9%
O=C1CN(/N=C/c2ccc(-c3ccc(F)cc3)o2)C(=O)N1 | 10.4% | -0.15% | -20.9% | -26.6% | 5.05% | -3.45%
CCCC1(CCC)CNC(=O)NC1 | 0.45% | -3.9% | -5.1% | -11.1% | 1.5% | -10.8%
O=[N+]([O-])/C(C(Cl)=C(Cl)Cl)=C(\SCc1ccccc1)N1CCCCC1 | -25.6% | -8.1% | 6.75% | 19.4% | 31.7% | 14.6%
CCCCCCCCCCCCCCCCCC(=O)CC(=O)OCC | -1.25% | 1.15% | 3.5% | 17.9% | -10% | 4.25%
Cc1ccccc1N=C(N)NC#N | -14% | -31.9% | -15.1% | -4.65% | -13.2% | -49.7%
COc1ccccc1C1OC(C)C(C)O1 (stereo not drawn) | -16.1% | -10.7% | -7.35% | 5.5% | -25.9% | -16.3%
COc1cc2c(cc1OC)C1=C(/C=C\C(C)=O)CCN1CC2 | -6.9% | 20.9% | -4.45% | -8.65% | 0.1% | 5.55%
COc1ccc(C(CC(C)(C)C)c2ccc(OC)cc2)cc1 | -0.9% | -9% | 5.15% | -44.5% | -11.9% | -11.1%
Cc1nc(-n2nc(-c3ccccc3)cc2-c2ccccc2)sc1C(/C=C/c1ccc([N+](=O)[O-])cc1)=N/NC(N)=S | 18.6% | 7.15% | 12.7% | -18.3% | 44.4% | 33.7%
COc1ccc(NC(=O)CC(=O)N/N=C/c2ccc(N(CCC#N)S(=O)(=O)c3ccccc3)cc2)cc1 | -35.5% | -11.8% | -29.5% | 8.15% | -11.2% | -2.75%
CCOC(=O)C1Cc2c(n(C3CCCCC3)c(=O)n(C)c2=O)OC1c1ccccc1 (stereo not drawn) | 14.4% | -5.15% | -7% | 16.1% | 2.55% | -8.05%
CC(C)CCC1(C2CCOCC2)NC(=O)NC1=O (stereo not drawn) | -9.85% | -6.6% | -4.85% | -26.6% | -7.55% | 0.95%
CC(=O)c1ccc2ccccc2c1 | 24.4% | 7.8% | 4.3% | 2.75% | -0.1% | 16.2%
C1OC1CO[C@H]1CO[C@H]2[C@@H]1OC[C@@H]2OCC1CO1 (stereo partly drawn) | -9.35% | -2.4% | 8.05% | -30.5% | 18.1% | 2.25%

Compound | growth inhibition [1] | growth inhibition [2] | growth inhibition [3] | growth inhibition [4] | growth inhibition [5] | growth inhibition [6]
Cc1c(-c2ccccc2)nnn1-c1ccc(F)cc1F | 1.7% | -28.8% | 13.4% | -10.6% | 20.8% | -9.35%
CSc1nc(NC2OCC(O)C(O)C2O)c(Cl)c(=O)[nH]1 (stereo not drawn) | -13.5% | -2.1% | 12.3% | -4.15% | 2.55% | 0.75%
O=C(Nc1nc(C23CC4CC(CC(C4)C2)C3)cs1)c1cc2ccccc2oc1=O | -1.45% | -26.5% | -3.45% | -30.4% | -23.9% | -17.4%
OCCC1=CCC1 | 3.05% | 20.9% | -3.35% | 29.6% | 4.95% | 5.4%
CSCCC(NC(=O)CNC(=O)CNC(=O)OCc1ccccc1)C(=O)O (stereo not drawn) (Cbz-Gly-Gly-[ξM]-OH) | 96.5% (active) | 98.7% (active) | 92.5% (active) | 98.4% (active) | 99% (active) | 96.7% (active)
CC1=CCCC(C)(C)C1/C=C/C(=O)O (stereo not drawn) | 8.45% | -7.35% | -8.75% | -36.3% | -18.1% | -9.2%
Cc1ccc(S(=O)(=O)OCC2OC(CCCO)C/C([Si](C)(C)C)=C\CC2Cl)cc1 (stereo not drawn) | 48.8% | 19.9% | 38.2% | 31.6% | 34.5% | 19.4%
CC1(C)C(=O)CC1C(=O)O (stereo not drawn) | 4.55% | -0.25% | -0.45% | 12.3% | 7.5% | 8.75%
NC(=O)C(N)Cc1ccc(OCc2ccccc2)c(OCc2ccccc2)c1 (stereo not drawn) | 1.4% | 3.35% | 7.3% | -12.8% | 2.45% | 26.2%
Cc1cc(C)c(N=Nc2cc(C)c(N)cc2N)c(S(=O)(=O)O)c1 | -21.6% | -1.35% | -2.1% | -61.5% | 7.3% | 10.8%
COC(=O)C(C#N)=C(C)C | 2.3% | -23.6% | 16.9% | 19.9% | 0.05% | 7.95%
Cc1ccccc1/C1=C/CCCCCC1 | -8.1% | 11.3% | -10.4% | -21.6% | 19.5% | -5.05%
CC1(C)CC(C)(C)c2c1oc(=O)c1c3c(oc(=O)c21)C(C)(C)CC3(C)C | 15.7% | -9.1% | 12.8% | 35.5% | 26.2% | -9.85%
O=C(O)CSCCOCCSCC(=O)O | -15.9% | -54% | -17.1% | 12.1% | -16.3% | -15.6%
O=C1CSC(=S)N1c1ccco1 | 3.4% | -20.1% | 17.9% | 20.7% | -13.1% | 2.85%
COc1ccc(Cc2c(O)ccc3ccccc23)cc1 | 98.6% (active) | 99.4% (active) | 99% (active) | 95.8% (active) | 98.3% (active) | 99.2% (active)
Oc1cc(CN2COc3ccccc32)c(O)cc1CNC1CCCCC1 | -6.65% | -4.95% | -25.6% | 62.5% | -33.7% | -12.3%
COC(=O)c1ccc(SCCC2(COS(C)(=O)=O)OCCO2)cc1 | 18.6% | -16.9% | 1.35% | 18.7% | 1.4% | -4.1%
O=S(=O)(Nc1cccc(C(F)(F)F)c1)c1ccc(F)cc1 | 6.95% | 9.5% | 11% | 12.9% | -3.5% | 42.9%
